{
  "source": "PubChem BioAssay AID504853",
  "about": "(Southern Research Specialized Biocontainment Screening …, 2011)",
  "note": "Measured potencies and affinities stand elsewhere. Active and inactive are the calls of the source. How the calls were made is not given here.",
  "data": [
    {"assay": "HepG2 cell cytotoxicity, dose response, cytotoxicity control, set 3 (AID 504853)", "conditions": "series mostly up to 50 µM; viability: at the top concentration", "values": [
      {"smiles": "COC(=O)c1ccc(CNc2c(N3CCCC3)c(=O)c2=O)cc1", "viability": "101% (inactive)"},
      {"smiles": "CCC(Sc1nc2ccccc2c(=O)[nH]1)C(=O)Nc1cccc(OC)c1", "note": "(stereo not given)", "viability": "100% (inactive)"},
      {"smiles": "O=C(CSc1nc2ccccc2c(=O)[nH]1)NCc1ccc(Cl)cc1", "viability": "94.7% (inactive)"},
      {"smiles": "COc1cccc(NC(=O)CSc2nc3ccccc3c(=O)[nH]2)c1", "viability": "97.3% (inactive)"},
      {"smiles": "CC(Sc1nc2ccccc2c(=O)[nH]1)C(=O)NC1CCCCC1", "note": "(stereo not given)", "viability": "96.2% (inactive)"},
      {"smiles": "Cc1nc(SCC(=O)NCCC(C)C)[nH]c(=O)c1C", "viability": "102% (inactive)"},
      {"smiles": "CCC(Sc1nc2ccccc2c(=O)[nH]1)C(=O)NC1CCCCC1", "note": "(stereo not given)", "viability": "104% (inactive)"},
      {"smiles": "CCSc1nc2ccccc2c(=O)[nH]1", "viability": "98.5% (inactive)"},
      {"smiles": "COC(=O)C(Nc1nc(SCC(=O)NC2CCCCC2)nc2ccccc12)c1ccccc1", "note": "(stereo not given)", "viability": "80.8% (inactive)"},
      {"smiles": "Cc1[nH]c(=S)[nH]c(=O)c1C", "viability": "106% (inactive)"},
      {"smiles": "CC(C)CCNC(=O)CSc1nc2ccccc2c(=O)[nH]1", "viability": "102% (inactive)"},
      {"smiles": "CN(C)C(=O)CSc1nc2ccccc2c(=O)[nH]1", "viability": "95.9% (inactive)"},
      {"smiles": "O=C(CSc1nc2ccccc2c(=O)[nH]1)NC1CCCCC1", "viability": "107% (inactive)"},
      {"smiles": "CNC(=O)CSc1nc2ccccc2c(=O)[nH]1", "viability": "109% (inactive)"},
      {"smiles": "COC(=O)C(C)Oc1ccc(Cc2ncc(C(F)(F)F)cc2Cl)cc1", "note": "(stereo not given)", "viability": "94.3% (inactive)"},
      {"smiles": "NC(=O)CSc1nc2ccccc2c(=O)[nH]1", "viability": "106% (inactive)"},
      {"smiles": "Cc1c[nH]c(=S)[nH]c1=O", "viability": "100% (inactive)"},
      {"smiles": "COc1cccc(NC(=O)CSc2nc3c(c(=O)[nH]2)CCC3)c1", "viability": "93.1% (inactive)"},
      {"smiles": "CCC(Sc1nc2c(c(=O)[nH]1)CCC2)C(=O)Nc1cccc(OC)c1", "note": "(stereo not given)", "viability": "90.7% (inactive)"},
      {"smiles": "O=C(CSc1nc2ccccc2c(=O)[nH]1)NC1CCCC1", "viability": "98.4% (inactive)"},
      {"smiles": "Cc1nc(SCC(=O)N(C)c2ccccc2)[nH]c(=O)c1C", "viability": "99.8% (inactive)"},
      {"smiles": "CN(C(=O)CSc1nc2ccccc2c(=O)[nH]1)C1CCCCC1", "viability": "98.8% (inactive)"},
      {"smiles": "O=C(CSc1nc2ccccc2c(=O)[nH]1)N1CCOCC1", "viability": "107% (inactive)"},
      {"smiles": "CC(C)NC(=O)CSc1nc2ccccc2c(=O)[nH]1", "viability": "93.4% (inactive)"},
      {"smiles": "O=c1[nH]c(SCc2ccccc2Cl)nc2c1CCCC2", "viability": "98.5% (inactive)"}
    ]}
  ]
}
